Screening data deposited in PubChem by National Center for Advancing Translational Sciences (NCATS).
Sm TGR block: qHTS Assay for the Inhibitors of Schistosoma Mansoni Peroxiredoxins. Schistosoma mansoni thioredoxin glutathione reductase (TGR), Q962Y6. purified TGR, DTNB reduction, TNB absorbance 405 nm. Potency, µM (series often up to 114 µM), without a hit: at the top dose activity change, negative = inhibition, hits mostly inhibitors. hit rate 3% among 360,000. AID 485364, 2010; further: potency means the concentration at half of the fitted maximal effect; on the % scale 0 is the no-effect control and ±100 the full control effect; nearly all actives have a fitted effect of over 60% in size
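TGR 20 nM + NADPH 100 uM (dispensed conc.), cpd preinc 15 min RT; start with NADPH (500 uM addition) then DTNB (15 mM addition). Kinetic TNB absorbance, 405 nm filter. Four-parameter Hill fit across titration.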
Shiga inhibitor: A qHTS for Small Molecule Inhibitors of Shiga Toxin | Vero cells, Shiga toxin protein synthesis inhibition reporter | hit rate 9.2% among 290,000 | inhibition, % at 38.7 µM | AID 2315, 2010; in the data active means inhibition mostly above about 28%, no sharp cut-off; inactive means mostly below about 43%; further: 0% is about no effect
Pf growth 48h: Primary qHTS for delayed death inhibitors of the malarial parasite plastid, 48 hour incubation; P. falciparum luciferase growth in erythrocytes, 48 h; Potency, µM (series often up to 28.7 µM), for inactives: top-dose activity change, negative = inhibition, actives largely listed as inhibitors; hit rate 5.9% among 310,000; further: potency means the concentration at half of the fitted maximal effect; on the % scale 0 is the no-effect control and ±100 the full control effect
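Erythrocytes infected with P. falciparum carrying an integrated firefly luciferase reporter (2% hematocrit, 0.1% parasitemia final) were exposed to compounds in RPMI 1640 with 0.5% Albumax at 37 C, 5% CO2. Growth inhibition was scored as reduced luminescence.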
Pf growth 96h: Primary qHTS for delayed death inhibitors of the malarial parasite plastid, 96 hour incubation. Potency, µM (titrated, usually from 28.7 µM), for inactives: at the top dose activity change, negative = inhibition, usual class: inhibitors. AID 504834, 2011. P. falciparum luciferase reporter growth, 96 h. hit rate 6.9% among 320,000; further: potency means the concentration at half of the fitted maximal effect; on the % scale 0 is the no-effect control and ±100 the full control effect
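P. falciparum expressing integrated firefly luciferase, in erythrocytes at 2% hematocrit, 0.05% parasitemia, incubated with compounds 96 h at 37 C, 5% CO2. Growth inhibition read as loss of luminescence; two-generation exposure targets delayed-death apicoplast inhibitors.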
CHX counter-1: Cycloheximide Counterscreen for Small Molecule Inhibitors of Shiga Toxin; max response, %; AID 2314, 2010; hit rate 12% among 300,000; cell reporter, cycloheximide protein synthesis inhibition counterscreen; in the data active means max response mostly above about 13%, no sharp cut-off; inactive means mostly below about 14%; further: read at 38.3 µM for the half of the compounds with a filed dose; 0% is about no effect
NS1 inh: qHTS Assay for Inhibitors of Influenza NS1 Protein Function; hit rate 0.4% among 270,000; Potency, µM (series often up to 46.1 µM), for the others: top-dose activity, positive = more growth; calls by dose curve; further: potency means the concentration at half of the fitted maximal effect; actives are rising curves; nearly all actives have a fitted effect of over 50% in size
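S. cerevisiae expressing influenza A NS1, grown in glucose, washed, then diluted 1:100 into pH 6.0 -URA galactose medium with 23 nl compound. Growth recovery read as OD600; NS1-free strain serves as control.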
CHX counter-2: Cycloheximide Counterscreen for Small Molecule Inhibitors of Shiga Toxin (Confirmatory). shares compounds with Shiga inhibitor. Cycloheximide counterscreen, protein synthesis reporter, Shiga toxin assay. Potency, µM (series often up to 38.3 µM), without a hit: top-dose activity (activation), hits mostly activators. hit rate 3% among 510. AID 2318, 2010; calls by dose curve; further: potency means the concentration at half of the fitted maximal effect; 0% is about no effect
NS1 inh valid: Assay for Inhibitors of Influenza NS1 Protein Function: Hit Validation; shares compounds with NS1 inh; influenza NS1 function cell assay, 15-point titration; activity change, negative = inhibition, % at 32.9 µM; 1,400 tested, under 10 active; AID 492980, 2010; calls by dose curve; further: 0% is about no effect
PR8 titer: Assay for Inhibitors of Influenza NS1 Protein Function: Influenza virus replication assay in MDCK cells infected with virus A/PR/8/34; MDCK infected influenza A/PR/8/34, virus titer TCID50; stronger effect = lower value; virus titer (log TCID50), log10 TCID50 at 5 µM; AID 504647, 2011; shares compounds with NS1 inh; hit rate 30% among 95; call rule not given here
An asterisk follows results filed as active; ? = inconclusive; . = no result given; [ ] = dose if it differs, or a comment. Most compounds without a hit are left out; they make up all but 21% or so of the library. Unless noted, the call rests on the fitted dose curve; in most records, active means well fitted curve in the direction sought with a large enough effect; inconclusive means small, poorly fitted or top-dose-only effect, or another doubt; inactive means no such curve, though single readings can be large; an effect the other way counts as inactive or inconclusive.

SMILES	Sm TGR block	Shiga inhibitor	Pf growth 48h	Pf growth 96h	CHX counter-1	NS1 inh	CHX counter-2	others
NS(=O)(=O)c1cc(C(=O)OCC(=O)Nc2ccc3[nH]c(=O)[nH]c3c2)ccc1Cl	-16%	.	-14%	-7%	.	.	.
COc1ccc(S(=O)(=O)N2CCOCC2)cc1NC(=O)/C=C/c1ccccc1	?	.	-1%	?	.	.	.
CCC(C)NCCOCCOc1ccc(Cl)cc1Br (centres undefined)	0%	-11	?	62%[5.75 µM]	-5	2%	.
Cc1cc(Cl)cc(Cl)c1OCCN1CCCC1	-1%	-11	16%	7%	-2	-5%	.
C[C@@H]1NS(=O)(=O)[C@H]2C[C@@H]3C=C[C@]2(O3)[C@H]1OC(=O)c1ccc(C(C)(C)C)cc1	-20%	.	?	?	.	.	.
CC1CCCC(C)N1C(=O)Cn1nnc(-c2ccccc2)n1 (centres undefined)	2%	33*	-5%	38%	4	-6%	-1%
O=C(NCC(c1ccc(F)cc1)N1CCOCC1)c1ccc(Br)o1 (centres undefined)	-33%	-6	-12%	?	-7	-5%	.
CC/C(=N\NC(=O)c1nnn(-c2nonc2N)c1-c1ccc2c(c1)OCO2)c1ccccc1	-1%	-3	?	?	-6	14%	.
Cc1ccc(-c2nnc(SCC(=O)NC3CCCC3)n2C)cc1	1%	69*	32%	?	-2	1%	-1%
COc1cccc(C(C)NC(=O)Nc2cccc(C(F)(F)F)c2)c1 (centres undefined)	3%	-12	?	53%	-2	?	.	NS1 inh valid=?
CC(C)(C)C(=O)Cn1ncc(N2CCOCC2)c(Br)c1=O	12%	26*	16%	0%	4	3%	5%
COc1cc2c(c(OC)c1OC)-c1c(cc(OC)c(OC)c1OC)CC(C)C(C)C2 (centres undefined)	.	32*	.	.	8	.	2%
CCOc1ccc(CCNC(=O)C2CCCN(S(=O)(=O)c3c(C)n[nH]c3C)C2)cc1OCC (centres undefined)	-1%	-3	8.3µM*	4%	6	2.5µM*	.	NS1 inh valid=-27
Cc1cc(C)n(-c2cc(N3CCOCC3)ncn2)n1	-1%	31*	9%	-28%	-2	-1%	-4%
COc1ccc(OCc2cccc(C(=O)O)c2)cc1	2%	52*	4%	?	9	-53%	0.032µM*
COc1cc(/C=C2/C(=O)NC(=O)N(c3ccccc3)C2=O)ccc1O	?	-12	-6%	?	-3	?	.	NS1 inh valid=34
Cc1cc(NC(=O)CCC(=O)N(Cc2ccco2)C(C(=O)NC2CCCCC2)c2cccs2)no1 (centres undefined)	.	-16	?	-8%	0	-4%	.
CCN(CC)c1nc(N)n(CCSC(=S)N(C)C)c(=O)n1	13%	9	-21%	?	7	?	.	NS1 inh valid=3
COC(=O)c1ccccc1S(=O)(=O)N1CCC(C(=O)NC2CCCCC2C)CC1 (centres undefined)	-21%	.	-25%	?	.	.	.
Cc1noc(C)c1COc1ccccc1C(=O)NCCc1ccccc1	-1%	.	?	?	.	.	.
Cc1nc2sc3c(c2c(=N)n1N)CC(C)(C)OC3	10%	-17	2%	13%	1	6%	.
COc1cccc(C2C(=O)N(C3CCCCC3)CC(=O)N2CCc2ccc(OC)c(OC)c2)c1 (centres undefined)	11%	.	.	.	.	.	.
CSCC[C@H](NC(=O)[C@H](Cc1ccccc1)n1c(=O)[nH]c2ccccc2c1=O)C(=O)NCC1CCC(C(=O)O)CC1 (some centres undefined)	-1%	6	-3%	-20%	1	11µM*	.	NS1 inh valid=13
CC(C)c1ccc(NC(=O)N2CCCC2C(=O)Nc2ccc(-n3cnnn3)cc2)cc1 (centres undefined)	.	29*	12%	8%	14	-3%	2%
Cc1c(C(=O)N2CCc3ccccc32)cnn1C	-12%	49*	17%	7%	6	-2%	5%
SMILES	Sm TGR block	Shiga inhibitor	Pf growth 48h	Pf growth 96h	CHX counter-1	NS1 inh	CHX counter-2	others
O=C(OCc1csc(-c2ccccc2)n1)C1=NN(c2ccccc2)C(=O)CC1	-25%	.	107%	79%	.	.	.
CCOC(=O)c1c(C)[nH]c(C)c1S(=O)(=O)N1CCCC(C(=O)NCc2ccc(Cl)cc2)C1 (centres undefined)	1%	.	.	.	.	.	.
CCCCN(C(=O)c1cccc(-n2cccc2)c1)c1c(N)n(Cc2ccccc2)c(=O)[nH]c1=O	-13%	.	-29%	-8%	.	.	.
CCOc1ccc(OCCC(=O)N(CC)CC(=O)Nc2c(F)cccc2F)cc1	-1%	.	-28%	-22%	.	.	.
COc1cc(C2c3cc4c(cc3C(OC3OC5COC(c6cccs6)OC5C(O)C3O)C3COC(=O)C23)OCO4)cc(OC)c1O (centres undefined)	10%	-7	?	?	-1	-5%	.
Cc1cccc(CSc2nc3c(c(-c4cccs4)c2C#N)CN(C)CC3)c1	-29%	-9	?	?	-7	22%	.
Cc1ccsc1/C=N/NC(=O)CO	.	-4	4%	14%	-4	8%	.
COc1ccccc1C/C(N)=N/OC(=O)COc1ccc(C)cc1	-13%	-6	1%	2.1µM*	1	?	.	NS1 inh valid=?
CC1CC(C)CN(S(=O)(=O)N2CCCC(C(=O)NCc3ccccc3Cl)C2)C1 (centres undefined)	?	-7	-5%	68%	-1	?	.	NS1 inh valid=-15;PR8 titer=8
CS(=O)(=O)N(CC(=O)Nc1ccccc1Sc1ccccc1)C1CCCCC1	4%	44*	.	-7%	5	?	-1%	NS1 inh valid=-1
O=C(COC(=O)/C=C/c1cccs1)Nc1nc(-c2ccccc2)cs1	22µM*	46*	-18%	?	3	7%	5%
O=C(CSc1ccccn1)Nc1cccc(S(=O)(=O)N2CCCC2)c1	1%	.	-29%	?	.	.	.
